# Screen size: about 380,000 compounds; about 4,000 (1.1%) were called active. Roughly 3% stayed inconclusive and do not appear here. This is one part of a sample in which actives are shown more often than they occur. Calls follow the shape of the dose curve; as a rule, active = well fitted activation curve with a large enough effect; inconclusive = small, poorly fitted or top-dose-only effect; inactive = no such curve, though single readings can be large or run the other way.
# Test: qHTS Assay to Identify Small Molecule Activators of BRCA1 Expression; also: nearly all actives have a fitted effect of over 80% in size
# Details: MCF7-BRCA1-FFLuc reporter, luminescence, 48 h; series mostly up to 46.1 µM; activation: at the top concentration
# How it was run: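 Luminescence from a BRCA1-driven firefly luciferase in MCF7 cells was the read-out, taken 15 min after substrate addition following 48 h compound exposure at 37 °C. Data were normalized to a 10 microM genistein control and DMSO vehicle.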
# Potency is read from the fitted curve at half-maximal effect.
SMILES,activation,Potency
CCOC(=O)c1oc2ccc(S(=O)(=O)n3nc(-c4ccccc4OC)cc3N)cc2c1C,4.41% (inactive),–
COC(=O)c1ccc(CSc2nncn2N)cc1,4.18% (inactive),–
C=C1C=C(C)n2ncc(C(=O)Nc3ccccc3O)c2N1,-24.1% (inactive),–
O=C(Nc1cccc(F)c1)[C@@H]1CCCN1,-1.33% (inactive),–
S=c1[nH]nc(Nc2ccccc2)s1,29.3% (inactive),–
COc1ccccc1C1C(C(=O)N2CCCCC2)=C(C)Nc2nc3ccccc3n21 (stereo not given),1.14% (inactive),–
COc1ccc(Cl)cc1S(=O)(=O)Nc1cccc(C(=O)O)c1,4.55% (inactive),–
CC(=O)Nc1ccc(NC(=O)CN2CCCC(C)C2)c(Cl)c1 (stereo not given),–,11.2 µM (active)
O=C(NC1CCN(Cc2ccccc2)CC1)c1ccc(Cn2c(=O)c3ccccc3n(Cc3cccc(F)c3)c2=O)cc1,-0.126% (inactive),–
COc1ccc2nc(N3CCN(C(=O)c4ccc([N+](=O)[O-])o4)CC3)sc2c1,-54.7% (inactive),–
Cc1ccc(/C=N/NC(=O)Cn2ccc(C(F)(F)F)n2)o1,-2.27% (inactive),–
CC1=C(C(=O)OCc2ccc(C)cc2)C(c2ccccc2Cl)CC(=O)N1 (stereo not given),-3.29% (inactive),–
OC(Cc1ccc2ccccc2n1)c1ccc(Cl)c(Cl)c1 (stereo not given),91.1% (inactive),–
CN(C)C1=C2C=CC=CC2/C(=C2/C=Cc3ccccc32)C=C1 (stereo not given),-38.7% (inactive),–
CCCN(CCC)c1ccc(C(O)c2nnc(-c3ccccc3)o2)cc1 (stereo not given),24.9% (inactive),–
Cc1ccc(S(=O)(=O)n2nc(-c3ccc(Cl)cc3)nc2NCc2ccccc2)cc1,2.77% (inactive),–
CCc1cccc(NC(=O)CSc2nccn2C)c1,–,12.6 µM (active)
COc1cccc(CNC(=O)c2cc(=O)[nH]c3ccc(S(=O)(=O)N4CCCCC4)cc23)c1,3.87% (inactive),–
CCN(CC(=O)NCCc1ccccc1)S(=O)(=O)c1ccc(C)cc1,-8.5% (inactive),–
Cc1[nH]c2ccccc2c1C(=O)C(=O)N(C)c1ccccc1,1.01% (inactive),–
CCN(CC)C(=O)c1sc2nc(-c3ccccc3)ccc2c1N,–,2.24 µM (active)
O=C(Cn1c(=O)n(-c2ccc(F)cc2)c(=O)c2sc3ccccc3c21)NC1CCCC1,-12.4% (inactive),–
COc1ccc(-c2nc(=N)sn2-c2ccccc2)cc1,3.98% (inactive),–
Cn1c(SCC(=O)N2CCCC2)nnc1-c1cccs1,12.3% (inactive),–
CCn1c(=O)c2cc(C(=O)NCCc3ccc(Cl)cc3)sc2c2ccccc21,-7.3% (inactive),–
Cc1nc(NC(=O)C2CCCCC2)sc1C,–,12.6 µM (active)
O=C(Nc1ccc([N+](=O)[O-])cc1)C1CC12CCC2 (stereo not given),62% (inactive),–

SMILES,activation,Potency
CCN(CC)S(=O)(=O)c1ccc(-c2cn3ccc(C)cc3n2)cc1,–,3.55 µM (active)
CCS(=O)(=O)n1nc(-c2ccc(OC)cc2)nc1SC,33.3% (inactive),–
Cc1ccc(NC(=O)c2cc3ccccc3o2)cc1,–,12.6 µM (active)
O=C(NCCc1ccccc1)C1CC1,32.3% (inactive),–
CCOC(=O)N1CCN(S(=O)(=O)c2ccc(C(=O)Nc3ccc(F)cc3F)cc2)CC1,-70.1% (inactive),–
COc1ccc(CCNC(=O)CCc2c(C)nc3c(c(C)nn3-c3ccc(C)c(C)c3)c2C)c(OC)c1OC,5.62% (inactive),–
Cc1ccccc1-c1nc(CS(=O)(=O)CC(=O)Nc2cc(Cl)cc(Cl)c2)c(C)o1,-32.8% (inactive),–
Cc1ccc2c(c1)c1c(c(=O)n(-c3ccccc3)c(=O)n1CC(=O)c1ccc(Cl)cc1)n2C,3.56% (inactive),–
Cc1ccc(CCNC(=O)Cn2c(-c3cccs3)cc3cc(F)ccc32)cc1,0.969% (inactive),–
COc1ccc(-c2cc(C(F)(F)F)n3nc(-c4ccccc4)cc3n2)cc1OC,–,inactive
O=C(O)/C=C/C(=O)NNc1ccc([N+](=O)[O-])cc1,0% (inactive),–
Nc1cc(N)nc(SCc2cccc(F)c2)n1,–,12.6 µM (active)
COc1ccccc1C(=O)Nn1cnnc1,-5.05% (inactive),–
CCOc1ccc(NC(=O)c2ccc(NC(=O)CN3C(=O)C(=O)N(CC(C)C)C3=O)cc2)cc1,38.8% (inactive),–
COc1ccc(/C=C/c2nnc(NC(=O)C(C)C)s2)cc1,–,3.98 µM (active)
Fc1ccc(COc2ccc(-c3nnco3)cc2)cc1,–,11.2 µM (active)
COc1cc2[nH]c(C)c(CCN3CCN(c4ccccc4)CC3)c2cc1OC,8.7% (inactive),–
O=C(NCc1ccccn1)c1cc(-c2ccccc2Cl)on1,–,10 µM (active)
Cc1ccc(C)c(N2CCN(C(=O)CN3C(=O)COc4ccc(S(=O)(=O)N5CCCCCC5)cc43)CC2)c1,-8.26% (inactive),–
O=C(c1cnn2c1NC(=C1CC1)C=C2C(F)F)N1CCc2ccccc2C1,-19.4% (inactive),–
CC(=O)Nc1ccc2nc(SCCOc3cc(C)cc(C)c3)sc2c1,0.227% (inactive),–
Cc1ccc(-n2c(=O)c3cccnc3n2CC(=O)NCc2ccc(F)cc2)cc1C,-30.2% (inactive),–
Cc1ccc(C(=O)Nc2ccc(OCc3cc(=O)n4c(C)csc4n3)cc2)cc1,11.9% (inactive),–
O=C(CSc1nc2ccccc2o1)N/N=C/c1ccccc1C(=O)O,30.4% (inactive),–
Cc1nn(Cc2ccc(Cl)cc2)c(Cl)c1/C=N/NC(=O)CNc1ccccc1F,23% (inactive),–
CN(C(=O)CSc1nnc(-c2c[nH]c3ccccc23)o1)C1CCS(=O)(=O)C1 (stereo not given),-6.49% (inactive),–
O=C(Nc1cccc(F)c1)NC1CCCCCCC1,–,3.55 µM (active)

SMILES,activation,Potency
CN(C(=O)CSc1nc2ccccc2n1Cc1ccccc1C#N)c1ccccc1,0% (inactive),–
CCOC(=O)c1ccc(NC(=O)c2csc3c2CCCCC3)cc1,34.8% (inactive),–
O=C(Nc1cccc([N+](=O)[O-])c1)N1CCc2ccccc2C1,–,10 µM (active)
COc1ccc(C(=O)NCc2nnc(SCC(=O)Nc3cccc(OC)c3)o2)cc1,10.8% (inactive),–
CSc1ccccc1NC(=O)c1cc(C2CC2)on1,32.2% (inactive),–
O=C(COc1cccc(-n2cnnn2)c1)NCCC1=CCCCC1,-2.75% (inactive),–
CCn1cc2nc(SCc3cccc(F)c3)n(CCc3ccccc3)c(=O)c2n1,-31.5% (inactive),–
Cc1nc2c(-c3ccccc3)c(C)nn2c(C)c1CCC(=O)NCCc1ccccc1,-22.8% (inactive),–
COc1ccc2c(c1)c(N1CCCC1=O)c(C(=O)Nc1ccc(OC)c(Cl)c1)n2C,-41.1% (inactive),–
COc1ccc(-c2[nH]c3c(c2-c2c(-n4cccc4)n(C)c(=O)n(C)c2=O)c(=O)n(C)c(=O)n3C)cc1,-3.01% (inactive),–
CCOc1ccc(CCNC(=O)c2cc3c(=O)n(C)c4ccccc4c3n2C)cc1,4.71% (inactive),–
O=C(NCC1CCCO1)c1cc2c(s1)CCCC2 (stereo not given),–,5.62 µM (active)
Oc1ccc(Cl)cc1C1C=C(c2ccc3c(c2)OCO3)NC(c2c(F)cccc2Cl)N1 (stereo not given),-40.2% (inactive),–
COc1cccc(/C(C)=N/Nc2ncc(Cl)cc2Cl)c1,–,10 µM (active)
Cc1ccccc1C(=O)Nc1cc(C)c(O)c(-c2nc3ccccc3o2)c1,4.2% (inactive),–
Cc1ccc(C)c(N2CCN(C(=O)CCc3nc(-c4cccc(C(F)(F)F)c4)no3)CC2)c1,49.1% (inactive),–
O=C(c1ccc2c(c1)N(Cc1ccc(Cl)cc1)C(=O)c1ccccc1S2(=O)=O)N1CCCCC1,7.95% (inactive),–
CCCCCN1CC(O)=C(c2nc(-c3ccc(Cl)cc3)cs2)C1=N,3.59% (inactive),–
Cc1ccc2[nH]cc(CCCN3C(=O)c4ccccc4C3=O)c2c1,43.5% (inactive),–
O=C(Nc1ccc(CSc2ccccc2)cc1)c1ccc(CN2CCOCC2)cc1,-37.6% (inactive),–
CCn1c(SCC(=O)Nc2sc(C)c(C)c2C#N)nnc1C1CC1,4.48% (inactive),–
O=C(Nc1ccc2nc(SCCOc3ccccc3)sc2c1)c1ccco1,0% (inactive),–
Cc1cccc(NC(=O)Cc2ccc(Br)cc2)n1,–,8.91 µM (active)
COc1ccccc1Nc1ncc(C(C)=O)c(C)n1,–,10 µM (active)
Cn1c(SCc2c(F)cccc2Cl)nnc1-c1cnccn1,–,2.51 µM (active)
Nc1ccc(N=Nc2ccccc2Cl)c(N)n1,–,3.55 µM (active)
CCCN(CCC)S(=O)(=O)c1ccc(C(=O)Nc2sc3c(c2C(=O)OC)CCN(CC)C3)cc1,-3.04% (inactive),–

SMILES,activation,Potency
COc1cccc(C(=O)Nc2ccc3nc4n(c(=O)c3c2)CCCCC4)c1,–,4.47 µM (active)
CCC(CC)c1nnc(NC(=O)C2CCN(C(=O)c3ccco3)CC2)s1,-18.7% (inactive),–
COc1ccccc1N1CCN(C(=O)C2CCN(S(=O)(=O)c3c(C)noc3/C=C/c3ccc(C)cc3)CC2)CC1,-17.8% (inactive),–
COc1ccc(C(=O)CSc2nnnn2C)c(OC)c1,-6.19% (inactive),–
O=C(Cc1cccc2ccccc12)NNC(=O)Nc1ccc(Cl)cc1,0% (inactive),–
CCc1ccccc1NC(=O)Cn1c(=O)n(-c2cccc(C)c2)c(=O)c2c1c1cc(OC)ccc1n2C,-19% (inactive),–
COCc1cc(C)n(CC(=O)NCC2CCCO2)c(=O)c1C#N (stereo not given),-1.54% (inactive),–
O=[N+]([O-])c1c(NCCO)cc(Sc2nc3ccccc3s2)c2nonc12,-56.6% (inactive),–
CC(C)(C)C(=O)c1cnc(Nc2ccccc2)s1,–,4.47 µM (active)
Cc1cc(C)cc(NC(=O)CSc2ccccc2)c1,65% (inactive),–
O=C(/C=C/c1ccccc1)N1CCN(Cc2cc(=O)n3nc(-c4ccccc4F)sc3n2)CC1,0% (inactive),–
CCCCNC(=O)Cn1c(SCc2cccc(Cl)c2)nc2ccncc21,0% (inactive),–
Cc1cccc(N2O[C@H]3C=CC2CCCC3)n1,8.96% (inactive),–
COc1ccc2c(c1)c(=O)c(S(=O)(=O)c1ccc(F)cc1)cn2CC(=O)Nc1ccc(C)cc1C,-0.838% (inactive),–
CC(=O)c1ccc[n+](C(C)CCC(C)[n+]2cccc(C(C)=O)c2)c1 (stereo not given),16.4% (inactive),–
CCOc1ccc(CCNC(=O)c2csc3c2CCCCC3)cc1,-1.32% (inactive),–
C/C(N)=C(/C#N)C(=O)COC(=O)c1cc(-c2cccc(Br)c2)nc2ccccc12,-68.3% (inactive),–
Cc1cccc(NC(=O)COC(=O)c2ccccc2OCc2cccc(Br)c2)c1,0% (inactive),–
CCn1cc(C(=O)N2CCN(c3cc(C)ccc3C)CC2)c(=O)c2cc(S(=O)(=O)N(C)C3CCCCC3)ccc21,3.03% (inactive),–
O=C(Nc1ccc2nc(SCCOc3ccccc3Cl)sc2c1)c1ccco1,3.88% (inactive),–
CCc1ccc(CNC(=O)c2cc3c(=O)n(CC)c4ccccc4c3s2)cc1,-26.6% (inactive),–
CCCCC(CC)CNC(=O)C1CCN(S(=O)(=O)c2cccc3nsnc23)CC1 (stereo not given),-6.65% (inactive),–
CCOc1ccc(NC(=O)c2ccc(NC(=O)COC(=O)c3ccc(NC(=O)CC#N)cc3)cc2)cc1,–,2.82 µM (active)
CCc1ccccc1NC(=O)c1cc(-c2ccc3c(c2)OCO3)on1,62.1% (inactive),–

# — PubChem BioAssay AID624202 (National Center for Advancing Translational Sciences (NCATS), 2012)
